Measured values reported in PubChem BioAssay (NCI).
About 83,000 compounds went through this panel and 20% of them were active in at least one assay; those are over-represented in the sample as a whole.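 Activity criterion: percent growth below 10, measured after cells in 96-well plates were exposed to a single compound concentration for 48 hours.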 Values without a mark were called inactive. Active and inactive are the calls of the source.

System: HS 578T breast
Test: NCI-60 one-dose screen, 48 h (100 = growth as untreated, 0 = no growth, -100 = all killed)
Settings: 10 µM unless noted
Protocol: Growth inhibition of the HS 578T human tumor cell line is measured as a screen for anti-cancer activity. Cells are grown in 96 well plates and exposed to the test compound for 48 hours. Compounds are tested at a single concentration, which is 10^-5 M for most compounds. The reported endpoint is percent growth (GI% or GIPRCNT), where numbers from 0 - 100% represent growth inhibition, and numbers from -100% - 0 represent cell death. For example, a value of 40 represents 60% growth inhibition. A value of 0 means no net growth occurred over the course of the experiment. A value of -40 indicates 40% of cells at the beginning of the experiment died by the end of the experiment. A value of -100 means all cells are dead at the end of the experiment.
NCI-60 Human Tumor Cell Lines Screen was performed using the standard one-dose NCI protocol, which is described in more detail at https://dtp.cancer.gov/discovery_development/nci-60/default.htm.
Compounds with GIPRCNT values below 10 were considered active. Activity score was based on GIPRCNT using the following formula: […]
Score is 0 for GIPRCNT values of 100 or above, 50 for GIPRCNT values of 0, and 100 for GIPRCNT values of -100.

Row | SMILES | growth
1 | O=C1CCCC1[n+]1ccccc1 (stereo not given) | 114%
2 | O=C(/C=C/C12c3ccccc3C(c3ccccc31)C1C(=O)NC(=O)C12)c1ccc(I)cc1 (stereo not given) | 49.1%
3 | Cc1ccc(S(=O)(=O)c2nc(-c3ccccc3)oc2SCC(N)=O)cc1 | 101%
4 | O=c1oc2c(cc1-c1ccccc1)c[n+]([O-])c1ccccc21 | 99.9%
5 | CCOc1ncc([N+](=O)[O-])c(OCC)n1 | 121%
6 | C=CN(C(=O)N1CCN(c2cc3c(cc2F)c(=O)c(C(=O)O)cn3C2CC2)CC1)c1nc(-c2ccc(Cl)cc2)cs1 | 54.3%
7 | COc1ccc(-c2nc3ccc(C)cc3c3c2c(=O)n(C)c(=O)n3C)cc1OC | 74.3%
8 | C=C(C)[C@@H]1CC[C@]2(CO)CC[C@]3(C)[C@H](CC[C@@H]4[C@@](C)(CCCN)[C@H](C(=C)C)CC[C@]43C)[C@@H]12 | -52.3% (active)
9 | COC(=O)c1sccc1-c1cc(O)c(C(=O)Nc2ccccc2)s1 | 103%
10 | CCOC(=O)c1nnn(-c2no[n+]([O-])c2-c2ccc(OC)cc2)c1COc1cccc2cccnc12 | 24.8%
11 | Fc1cc2[nH]ncc2c2c3c(c(-c4cn[nH]c4C(F)(F)F)nc12)CCCC3 | -18.4% (active)
12 | COc1cc(Cc2cc(OC)c(O)c(OC)c2)cc(OC)c1O | 92.3%
13 | Cc1nn(C)c2ncnc(N/N=C/c3cccc(O)c3O)c12 | 52.3%
14 | O=C(Cc1ccc(/C=C/C(=O)c2ncc[nH]2)cc1)Nc1cc(F)c(F)c(F)c1 | 37%
15 | CCOC(=O)c1c(NC(=O)c2ccccc2)sc2c3c(ccc12)OCN(C)C3 | 57.9%
16 | Cc1nc2sc(C(=O)Nc3ccccn3)c(N)c2cc1C(C)O (stereo not given) | 74.7%
17 | COCCn1cc(-c2csc(-c3c[nH]c4ccccc34)n2)c2cccnc21 | 57.4%
18 | CN(C)c1ccc([C@@H](C(=O)Nc2cccc([N+](=O)[O-])c2)N(C(=O)c2cc3ccccc3[nH]2)c2cccc([N+](=O)[O-])c2)cc1 | 93.5%
19 | Oc1ccc(-c2nc3ccc4[nH]ncc4c3c3c2CCCC3)c(F)c1 | 14.8%
20 | CCN(CC)C(=O)C1=C(C)NC(=O)NC1c1ccc2c(c1)OCO2 (stereo not given) | 96.7%

Row | SMILES | growth
21 | CCOc1ccc(NC(=O)Nc2ccc(OCC)cc2)cc1 | 101%
22 | C=C(C)[C@@H]1CC[C@]2(C(=O)Nc3ccccn3)CC[C@]3(C)[C@H](CC[C@@H]4[C@@]5(C)CCCNC(C)(C)[C@@H]5CC[C@]43C)[C@@H]12 | 26.9%
23 | Clc1ccc(Nc2nnc(CNc3ccccc3)c3ccccc23)cc1 | 26.6%
24 | Cn1c(=O)[nH]c(=O)c2nc3c(nc21)-c1ccccc1C3=O | 104%
25 | COc1ccc(/C=C/C(c2cc(OC)c(OC)c(OC)c2)n2cncn2)cc1O (stereo not given) | 28.5%
26 | COc1cc([C@@H](CCO)C[C@H](C)c2ccc3ccccc3c2)cc(OC)c1OC | 22.2%
27 | CCOC(=O)C1=C(CC(O)c2ccc(OC)cc2OC)NC(=O)NC1c1ccccc1 (stereo not given) | 117%
28 | COc1ccc(C2CC(n3ccnc3)c3cc(OC)c(OC)c(OC)c32)cc1O (stereo not given) | 85.4%
29 | O=C1O[C@@H](c2ccccc2Cl)[C@@H]2c3cc4c(cc3CCN12)OCO4 | 101%
30 | O=S(Nc1ccccc1)c1ccc(Cl)cc1 (stereo not given) | 84.6%
31 | O=C1C(Cl)=C(Nc2ccccc2)C(=O)c2ccccc21 | 54%
32 | Cc1ccc(NC(=O)c2cc3ccccc3cc2O)c(C)c1 | 98.9%
33 | COc1ccc2c(c1)c(-c1nc(-c3ccc4ccccc4c3)cs1)cn2C | 97%
34 | COC(=O)c1ccc2c(c1)c1c(C)c3cnccc3c(C)c1n2C | -15% (active)
35 | C/C(Cc1ccc(Cl)cc1)=C(\c1ccc(OCCN2CCCCCC2)cc1)c1ccc(OC(=O)c2ccccc2)cc1 | 56%
36 | COc1ccc2c(O)c(/C=C3\N=Nc4ncccc43)oc2c1C[C@@H]1CCNC[C@H]1F | -1.31% (active)
37 | Nc1c(Cl)cc(/C=C2\C=Cc3ccccc32)cc1Cl | 115%
38 | Clc1ccc(Nc2ncc(Cc3cccc(Cl)c3Cl)s2)cc1 | 102%
39 | O=C1Nc2ccc(Cl)cc2/C1=C/c1ccc[nH]1 | 114%
40 | COc1nc(/C=C\Nc2ccc3c(c2)OCCOCCOCCOCCO3)nc(OC)n1 | 89.9%
